From PubChem BioAssay (NCATS)
Inconclusive results are not listed. Entries that show only a call come without a potency. Active and inactive are the calls of the source. Unless noted, the call rests on the fitted dose curve; in most records, active means well fitted curve in the direction sought with a large enough effect; inconclusive means small, poorly fitted or top-dose-only effect, or another doubt; inactive means no such curve, though single readings can be large; an effect the other way counts as inactive or inconclusive.

How the values were obtained:
[1] = qHTS Assay for Identification of Small Molecule Agonists for NFkB Signaling Pathway. (AID 624478);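 further: compounds tested together with TNF alpha at its EC50 of 10 pM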
Summary of the method: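 Compounds were added with 10 pM TNF alpha (EC50 level) to ME-180 NFkB-bla cells in low-serum Opti-MEM and incubated 5 hrs at 37 C. Beta-lactamase FRET read-out used 405 nm excitation and 460 and 530 nm emission.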

[2] = qHTS Assay for Identification of Small Molecule Antagonists for NFkB Signaling Pathway. (AID 624479; calls by dose curve;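 further: pathway stimulated with TNF alpha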; further: potency means the concentration at half of the fitted maximal effect)
[3] = Cytotoxicity counterscreen for NFkB agonists and antagonists (AID 624476);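 further: cells exposed to compound for 48 hours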

Question: Which results are given for `CCc1cc(-c2n[nH]c(C)c2-c2ccc3c(c2)OCCO3)c(O)cc1O`?
Answer: outcome [1]: inactive; Potency [2]: 3.75 µM (active)

Question: Which outcome [1] does the source give for `CCN(CC)CCCCNc1nc2cc(Cl)c(Cl)cc2nc1-c1ccc(-c2cccs2)s1` here?
Answer: The outcome was “inactive”.

Question: And the Potency [2]?
Answer: Its Potency is 11.9 µM (active).

Question: For `CC(=O)Nc1cccc(-n2c(=O)n(C3CC3)c(=O)c3c(Nc4ccc(I)cc4F)n(C)c(=O)c(C)c32)c1`, which outcome [1] is on record?
Answer: The outcome was “inactive”.

Question: Which results are given for `CCCCCCCCCCCCCC(=O)N[C@H](CO)[C@H](O)c1ccc([N+](=O)[O-])cc1`?
Answer: outcome [1]: inactive; Potency [2]: 29.8 µM (active)

Question: What does the source list for `O=C(Nc1cccc(Cl)c1)Nc1ncc(CCNc2ncnc3ccsc23)s1`?
Answer: outcome [1]: inactive; Potency [2]: 23.7 µM (active)

Question: Which outcome [1] does the source give for `CN(C)CCCNC(=O)c1ccc(-c2cc(O)c3ncccc3c2)cc1` here?
Answer: The outcome was “inactive”.

Question: What about the Potency [2] of the same molecule?
Answer: The Potency was “inactive”.

Question: With `O=C(O)c1ccc(O)c2ncc(N3CCOCC3)cc12` as the molecule, how does the Potency [3] read?
Answer: The Potency was “inactive”.

Question: What about the outcome [1] of the same molecule?
Answer: Its outcome is “inactive”.

Question: What about the Potency [2] of the same molecule?
Answer: The Potency was “inactive”.

Question: With `OCCn1cc(-c2ccc3c(c2)CCC3=NO)c(-c2ccncc2)n1` as the molecule, how does the Potency [3] read?
Answer: Its Potency is “inactive”.

Question: And the outcome [1]?
Answer: The outcome was “inactive”.

Question: What about the Potency [2] of the same molecule?
Answer: Its Potency is “inactive”.
